Assay outcomes from PubChem.
Gal4-VP16 FLuc: VP16 counterscreen qHTS for inhibitors of ROR gamma transcriptional activity. Drosophila S2 Gal4-VP16 UAS-luciferase, luminescence, 20 h. Potency, µM (titrated, usually from 53.6 µM), without a hit: at the highest dose activity, negative = inhibition, usual class: inhibitors. 3.5% of 310,000 active. AID 2546, 2010;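 also: Gal4-VP16 expression switched on by copper sulfate through the metallothionein promoter; % is scaled to controls: 0 for no effect and ±100 for the full control effect; nearly all actives have a fitted effect of over 50% in size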
Mito fusion yeast: qHTS Assay for Small Molecule Inhibitors of Mitochondrial Division or Activators of Mitochondrial Fusion | S. cerevisiae fusion-defective mutant growth rescue, CellTiterGlo 48 h | Potency, µM (series often up to 46.1 µM), inactives show at the top dose growth rescue (activation), most hits filed as activators | 0.23% of 320,000 active | AID 485298, 2010; also: % of control where 0% means no effect; nearly all actives have a fitted effect of over 45% in size
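Compounds are tested for their ability to restore growth of mitochondrial fusion-defective yeast strains at non-permissive 37C in YPEG medium over 48 hours. Viability is quantified by luciferase luminescence.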
RORgamma inh: qHTS for inhibitors of ROR gamma transcriptional activity. Nuclear receptor ROR-gamma (Mus musculus), P51450. Drosophila S2 Gal4-RORgamma UAS-luciferase reporter, 20 h. Potency, µM (highest dose often 53.6 µM), without a hit: top-dose activity change, negative = inhibition, most hits filed as inhibitors. 5.4% of 310,000 active. AID 2551, 2010; also: % is scaled to controls: 0 for no effect and ±100 for the full control effect; nearly all actives have a fitted effect of over 60% in size
Target sequence (P51450 whole entry, looked up, the tested form may be a part): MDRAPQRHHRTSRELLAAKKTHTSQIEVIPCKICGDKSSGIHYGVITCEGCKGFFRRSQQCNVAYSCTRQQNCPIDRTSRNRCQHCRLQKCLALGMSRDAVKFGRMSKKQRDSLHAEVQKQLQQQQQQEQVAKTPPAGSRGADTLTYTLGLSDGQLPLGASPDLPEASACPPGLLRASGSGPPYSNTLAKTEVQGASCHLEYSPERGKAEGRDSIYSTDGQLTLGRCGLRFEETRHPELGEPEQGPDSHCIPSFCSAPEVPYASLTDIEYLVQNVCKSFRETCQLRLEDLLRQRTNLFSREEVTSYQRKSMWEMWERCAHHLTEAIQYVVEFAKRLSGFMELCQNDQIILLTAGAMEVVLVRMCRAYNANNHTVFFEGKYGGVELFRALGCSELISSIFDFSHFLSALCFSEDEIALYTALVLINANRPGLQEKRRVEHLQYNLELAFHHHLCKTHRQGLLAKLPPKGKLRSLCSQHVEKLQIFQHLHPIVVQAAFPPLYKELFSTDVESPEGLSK
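Drosophila Schneider cells stably carrying a metallothionein-driven Gal4 DBD–ROR gamma fusion and a UAS-Photinus luciferase reporter were exposed to compound for 1 hr, then induced with copper sulfate (700 uM final) for 20 hr at ambient temperature before luminescence reading.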
BCR signal inh: qHTS Assay to Find Inhibitors of Chronic Active B-Cell Receptor Signaling; Potency, µM (top dose mostly 46.1 µM), inactives show top-dose activity change, negative = inhibition, actives largely listed as inhibitors; ABC-DLBCL IkBa-CBG/CBR reporter, luminescence ratio, 4 h; 0.05% of 340,000 active; active = well fitted inhibition curve with a large enough effect in the signal ratio, with a control signal flat, not every such curve was filed as active; inconclusive = small, poorly fitted or top-dose-only effect, or effect the other way, or a change in a side signal; the % refers to the signal ratio;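 also: plate controls were basal doxycycline-induced cells for no effect and cells given 10 µM MG132 for full effect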
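TMD8 human ABC-DLBCL cells with doxycycline-inducible IκBα–green luciferase fusion and unfused red luciferase, in 0.5% FBS medium; compounds up to 46 uM, 4 h at 37C. Green/red luminescence ratio, filter-overlap corrected, fitted to concentration-response curves.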
uPA surface inh: qHTS for Inhibitors of Cell Surface uPA Generation; 0.31% of 330,000 active; Potency, µM (top dose mostly 38.3 µM), without a hit: at the highest dose activity change, negative = inhibition, most hits filed as inhibitors; cell surface uPA generation assay, qHTS; active = well fitted inhibition curve with a large enough effect; inconclusive = small, poorly fitted or top-dose-only effect; inactive = no such curve, though single readings can be large or run the other way; tested in mouse RAW 264.7 cells; also: % is scaled to controls: 0 for no effect and ±100 for the full control effect; nearly all actives have a fitted effect of over 55% in size
a7 integrin act: qHTS for Activators of Integrin-Mediated Alleviation for Muscular Dystrophy. Potency, µM (top dose mostly 38.3 µM), without a hit: top-dose activation, usual class: activators. 0.064% of 350,000 active. alpha7betagal myoblasts, beta-gal FDG fluorescence, 48 h;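 also: 100% = response of the positive control SU9516; nearly all actives have a fitted effect of over 60% in size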
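alpha7betagal+/- myoblasts (passage 13, 250/well) treated 48 h at 37C with compounds at 1:260 dilution of DMSO stock. Lysed, then beta-galactosidase activity read as FDG fluorescence (ex 480/em 540) after 30 min, with pre-read for autofluorescence.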
Numbers without * were called inactive; ? = inconclusive; / = no result given; [ ] = remark or other dose. Rows were chosen to be rich in hits. Some 5.5% of all compounds tested hit in one or more screens of this group. Unless noted, calls follow the shape of the dose curve; as a rule, active = well fitted curve in the direction sought with a large enough effect; inconclusive = small, poorly fitted or top-dose-only effect, or another doubt; inactive = no such curve, though single readings can be large; an effect the other way counts as inactive or inconclusive. Potency is read from the fitted curve at half-maximal effect.

SMILES	Gal4-VP16 FLuc	Mito fusion yeast	RORgamma inh	BCR signal inh	uPA surface inh	a7 integrin act
O=C(NC(=S)Nc1cccc2ncccc12)c1cccs1	-18%	-1%	8.9µM*	12%	-17%	-6%
c1csc(CNc2ccnc(-c3ccc4c(c3)OCO4)n2)c1	2%	/	-118%	/	/	/
CCCCSc1nc(C)cc(NC(=S)Nc2ccc(OC)cc2)n1	3.5µM*	-13%	1.3µM*	-4%	-1%	1%
O=C(c1ccc(S(=O)(=O)Nc2ccc(F)cc2)cc1)N1CCN(C(=O)c2ccco2)CC1	20µM*	-2%	-28%	11%	-3%	-36%
O=C(c1ccco1)N1CCN(Cc2cn[nH]c2-c2cccc3ccccc23)CC1	0%	-3%	5%	-2%	9%	-36%
CC(Oc1ccc(Br)cc1)C(=O)Nc1nc(-c2ccccn2)cs1 (stereo not given)	3.2µM*	-19%	2.5µM*	?	2%	-45%
COc1ccc(CNC(=O)Nc2cccc(C)c2)cc1	?	-4%	6%	-3%	-8%	12%
CCNC(=S)NNC(=O)c1cc(-c2cc(C)ccc2C)nc2ccccc12	-22%	-3%	0.35µM*	14%	/	-7%
O=C1C=CC(=Nc2ccc3c(c2)Cc2ccccc2-3)O1	/	/	/	/	-5%	-12%
CSCC[C@H](N)C(=O)N[C@@H](CCCN=C(N)N)C(=O)N[C@@H](Cc1ccccc1)C(=O)N[C@@H](Cc1ccccc1)C(=O)N[C@H](C(=O)O)C(C)C	4%	/	0%	/	/	/
O=C(CSc1ccc(-c2ccc(-n3cccn3)cc2)nn1)Nc1ccccc1F	/	1%	/	0%	-1%	0%
CN1CCN(C(=S)NC(=O)c2ccccc2Br)CC1	11µM*	-2%	7.1µM*	1%	-13%	10%
COc1ccccc1N1CCN(C(=O)c2cc(C(=O)N3CCN(c4ccccc4OC)CC3)cc([N+](=O)[O-])c2)CC1	-6%	-6%	-18%	-1%	2%	1%
COc1ccc([C@H]2CC(=O)C=C(c3cc(Br)ccc3OC)C2)cc1	/	/	/	0%	?	-6%
Cc1ccccc1C(=O)Nc1nnc(-c2ccc(C(C)(C)C)cc2)s1	-18%	-2%	-17%[10 µM]	-5%	-2%	-23%
O=c1c(O)c(-c2ccccc2)oc2cccc(O)c12	7.9µM*	/	4µM*	/	/	/
c1ccc2c(C3OCC4(CCCCC4)CO3)cccc2c1	/	/	/	/	/	-18%
O=C(CO/N=C/c1c(Cl)cccc1Cl)NNC(=O)c1cccc(Cl)c1	2%	-3%	-16%	1%	0%	16%
c1nc2n(n1)C1=C(CCCC1)C1(CCCCC1)N2	?	3%	2.5µM*	5%	1%	8%
CCN(CC)CCCC(C)NC(=O)c1cccc(S(=O)(=O)N2CCc3ccccc32)c1 (stereo not given)	3%	2%	-2%	3%	0%	11%
CC(=O)O[C@H]1Cc2ccccc2N(C(N)=O)c2ccccc21	-8%	-12%	1%	/	/	/
O=C(N/N=C/c1ccc(OC(=O)c2ccccc2)cc1)c1ccc(CN2CCOCC2)cc1	-3%	2%	39%	15%	-1%	-6%
CCN(CC)C(=O)c1sc2c(c1C)c(=O)n(-c1ccc(C)c(C)c1)c(=O)n2Cc1cccc(Cl)c1	/	/	/	4%	/	/
CC(=O)NC(c1ccccc1)c1cc(Cl)c2cccnc2c1O (stereo not given)	1.1µM*	3%	1.4µM*	-10%	-17%	-27%
CCOC(=O)[C@H](Cc1ccc(O)cc1)NC(=O)c1ccccc1	?	/	1.4µM*	/	/	/
